Format in all cases: functional
Experiment [1] deals with Solute carrier family 2, facilitated glucose transporter member 1 (Homo sapiens) (UniProt P11166). The experiment is described as follows: ST_JUDE_LEISH: Cytotoxicity at 2uM final concentration against transgenic Leishmania Mexicana promastigotes LmGLUT1 that are glucose transport deficient and complemented with the human glucose transporter GLUT1. Activity is measured by DNA content using SYBR green in vitro.

Experiment [2] concerns the target Hexose transporter 1 (Plasmodium falciparum) (UniProt O97467). The experiment is described as follows: ST_JUDE_LEISH: Cytotoxicity at 2uM final concentration against transgenic Leishmania Mexicana promastigotes LmPfHT that are glucose transport deficient and complemented with the Plasmodium falciparum hexose transporter. Activity is measured by DNA content using SYBR green in vitro.

Experiment [3] deals with Glucose transporter (Leishmania mexicana) (UniProt O61059). The experiment is described as follows: ST_JUDE_LEISH: Cytotoxicity at 2uM final concentration against transgenic Leishmania Mexicana promastigotes LmGT2 that are glucose transport deficient and complemented with the L. Mexicana glucose transporter 2. Activity is measured by DNA content using SYBR green in vitro.

Sequence of Solute carrier family 2, facilitated glucose transporter member 1 (Homo sapiens) (P11166 whole entry): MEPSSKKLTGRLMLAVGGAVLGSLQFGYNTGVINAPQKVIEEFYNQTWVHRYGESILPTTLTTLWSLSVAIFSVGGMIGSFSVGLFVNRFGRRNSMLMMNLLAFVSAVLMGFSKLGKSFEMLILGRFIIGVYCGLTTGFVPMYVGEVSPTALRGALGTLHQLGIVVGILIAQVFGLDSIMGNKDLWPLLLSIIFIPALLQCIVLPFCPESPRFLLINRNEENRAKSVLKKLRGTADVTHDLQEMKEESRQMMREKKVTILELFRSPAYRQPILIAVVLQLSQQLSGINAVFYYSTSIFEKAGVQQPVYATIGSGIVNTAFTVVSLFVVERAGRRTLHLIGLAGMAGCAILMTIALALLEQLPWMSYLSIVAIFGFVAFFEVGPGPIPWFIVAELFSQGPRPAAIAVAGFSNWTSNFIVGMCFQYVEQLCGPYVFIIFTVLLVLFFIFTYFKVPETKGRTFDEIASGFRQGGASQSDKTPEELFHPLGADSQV

As for `CN(Cc1ccc(-c2ccc(C(F)(F)F)cc2)cc1)C(=O)Cn1c(CCc2cccc(F)c2F)cc(=O)c2ccc(OCCCN3CCCCC3)cc21`, the inhibition in experiment [1] was 1.01%; in experiment [2], 0.66%; in experiment [3] it was -0.5%.

`CCn1c(Sc2ccc(C#N)c([N+](=O)[O-])c2)nnc1-c1cccc(Cl)c1`: the values for the inhibition in experiment [1], in experiment [2] and in experiment [3] were 16.9%, 14.9% and 11.8%, respectively.

Take `COc1ccc(Br)cc1/C=C/C(=O)Nc1cccc(C2CCCN(C)C2)c1` (stereo unspecified): the inhibition was determined as 6.13% in experiment [1], 5.55% in experiment [2] and 7.45% in experiment [3].

As to `COc1ccc2nccc([C@@H](O)CN3CCC(NCC4COc5ccccc5O4)CC3)c2c1` (stereo partly specified), the results for the inhibition in experiment [1], in experiment [2] and in experiment [3] were 7.53%, 8.69% and 1.37%, respectively.

In the case of `FC(F)(F)c1cc(CNCCCNc2nc3ccncc3[nH]2)ccc1Cl`, the inhibition in experiment [1] was determined as 1.9%; in experiment [2], 1.51%; in experiment [3], 0.35%.

As to `COc1cc2nc(N3CCC(CNC(=O)/C=C/c4ccccc4F)CC3)nc(N)c2cc1OC`, the results for the inhibition in experiment [1], in experiment [2] and in experiment [3] were 8.22%, 7.84% and 4.27%, respectively.

Turning to `O=C(/C=C/c1ccc(Cl)c(Cl)c1)NCCCCCN1CCC(NC(=S)Nc2ccc(Cl)c(Cl)c2)CC1`, the inhibition was found to be 4.99% in experiment [1], 5.09% in experiment [2] and 3.5% in experiment [3].

For the compound `CC(C)COc1ccc(Cl)cc1Nc1nc(-c2nc3ccccc3[nH]2)cs1`, the inhibition amounted to 2.76% in experiment [1], 1.35% in experiment [2] and 1.01% in experiment [3].

`COc1ccc2nccc([C@@H](O)CN3CCC(NC(=O)/C=C/c4cccc(NC(C)=O)c4)CC3)c2c1`: the inhibition in experiment [1] amounted to 3.71%; in experiment [2], 3.46%; in experiment [3], 4.66%.

Turning to `C[C@H](Cc1ccc(C[C@@H](C)NC[C@H](O)c2cccc(Cl)c2)cc1)NC[C@H](O)COc1ccccc1`, the inhibition in experiment [1] came to 1.99%; in experiment [2], 1.95%; in experiment [3], 3.59%.

For `Cc1[nH]c(C)c(-c2ccc(CCc3cccc(C(F)(F)F)c3)nc2)c(=O)c1Cl`, the inhibition in experiment [1] was 2.83%; in experiment [2], 2.18%; in experiment [3], 0.88%.

For the compound `CC(NCCc1cccc(Cl)c1)C(O)c1ccc(OCCCCCCOc2ccc(C(O)C(C)NCCc3cccc(Cl)c3)cc2)cc1` (stereo unspecified), the inhibition amounted to 38.2% in experiment [1], 69.9% in experiment [2] and 24.4% in experiment [3].

With `CS(=O)(=O)c1ccc(CCNCc2ccc(-c3ccc(CN(C(=O)C4CC(=O)c5ccccc54)C4Cc5ccccc5C4)cc3)nc2)cc1` (stereo unspecified), the inhibition is 1.52% in experiment [1], -0.58% in experiment [2] and -0.89% in experiment [3].

Take `Cc1cc(C(=O)CN2C(=O)NC3(CCOc4ccccc43)C2=O)c(C)n1Cc1ccc(F)cc1` (stereo unspecified): the inhibition in experiment [1] came out at 3.91%; in experiment [2], 2.31%; in experiment [3], 1.1%.

On to `Cc1cc(N[C@@H](CC(C)C)C(=O)NCCOc2ccccc2)nc(NCC2CCCCC2)n1`, for which the values for the inhibition in experiment [1], in experiment [2] and in experiment [3] were 3.08%, 9.67% and 6.41%, respectively.

With `CCOc1ccc2[nH]c(C)cc(=NN=Cc3ccccc3F)c2c1`, the inhibition was determined as 4% in experiment [1], 4.47% in experiment [2] and 3.86% in experiment [3].

For `COc1cc2ncnc(Nc3ccc(OCc4ccccc4)c(I)c3)c2cc1OC`, the inhibition in experiment [1] worked out at 1.41%; in experiment [2] it was 0.71%; in experiment [3], 1.33%.

As to `O=C(Nc1nc2cc(S(=O)(=O)NCc3ccc(Cl)c(Cl)c3)ccc2n1CCCN1CCCC1)c1ccc(Cl)cc1`, the results for the inhibition in experiment [1], in experiment [2] and in experiment [3] were 1.48%, 1.6% and 3.04%, respectively.

As for `O=C(CSc1ccccn1)Nc1c(F)cccc1F`, the inhibition in experiment [1] was 3.81%; in experiment [2], 3.5%; in experiment [3], 2.68%.

Turning to `Cc1ccc2[nH]c(C)cc(=NN=Cc3ccccc3F)c2c1`, the results for the inhibition in experiment [1], in experiment [2] and in experiment [3] were 13.5%, 12.6% and 8.78%, respectively.

Turning to `CCCCOc1cc(OC)c2ccccc2c1CCNCCCCNCCc1c(OCCCC)cc(OC)c2ccccc12`, the inhibition turned out to be 105% in experiment [1], 106% in experiment [2] and 104% in experiment [3].

With `S=C(Nc1cccc(Cl)c1)NC1CCN(c2ccnc3cc(Cl)ccc23)C1` (stereo unspecified), the inhibition in experiment [1] was determined as 13.2%; in experiment [2], 9.65%; in experiment [3], 9.07%.

As to `CC(=O)N(C)c1cccc(C(=O)Nc2cccc(-c3cccc(-c4nc5cccc(C)c5[nH]4)c3)c2)c1`, the inhibition came to 13.3% in experiment [1], 3.96% in experiment [2] and 11.4% in experiment [3].

In the case of `O=C(NCCCN1CCCCC1)c1cccc(Nc2nccc(Nc3ccc(Oc4ccccc4)cc3)n2)c1`, the figures for the inhibition in experiment [1], in experiment [2] and in experiment [3] were -2.69%, -2.52% and -2.53%, respectively.

As for `O=C(NC1CCN(c2ccc(F)cc2[N+](=O)[O-])CC1)c1cccs1`, the inhibition is 4.31% in experiment [1], 3.82% in experiment [2] and 2.71% in experiment [3].

As to `Fc1ccc(Nc2nnc(CNC3CCN(Cc4ccc(Cl)c(Cl)c4)CC3)[nH]2)cc1`, the inhibition was 2.85% in experiment [1], 0.21% in experiment [2] and -0.83% in experiment [3].

Regarding `COC(=O)c1cccc(CNCc2ccc(-c3ccc(-c4nc5cccc(C)c5[nH]4)s3)cc2)c1`, the inhibition in experiment [1] stood at 6.31%; in experiment [2] it was 2.96%; in experiment [3], 1.56%.

`CC1CN(c2cc(=O)n(Cc3cccc(NC(=O)Nc4ccc(-c5ccccc5)cc4)c3)cn2)CC(C)N1` (stereo unspecified): the inhibition is 1.17% in experiment [1], 2.06% in experiment [2] and -1.85% in experiment [3].

For `Cc1cc(NCCCOc2ccc(Cl)cc2)nc(NCc2ccccc2)n1`, the inhibition amounted to 18.8% in experiment [1], 11.1% in experiment [2] and 7.19% in experiment [3].

For `O=C(Nc1ccc(C(F)(F)F)cc1)c1ccc(S(=O)(=O)NC2CCN(Cc3ccccc3)C2)cc1` (stereo unspecified), the figures for the inhibition in experiment [1], in experiment [2] and in experiment [3] were 5.58%, 5.18% and 2.71%, respectively.

Turning to `COC(=O)c1ccc(-c2ccc(C(=O)NCC3CCN(c4nc(N)c5cc(OC)c(OC)cc5n4)CC3)cc2)cc1`, the inhibition in experiment [1] was 4.1%; in experiment [2], 4.23%; in experiment [3] it was 2.11%.

Regarding `CC(C)NCc1cccc(-c2ccc(-c3nc4cc(C(F)(F)F)ccc4[nH]3)cc2)c1`, the inhibition in experiment [1] was found to be 7.38%; in experiment [2] it was 6.19%; in experiment [3], 6.87%.

The values above are taken from ChEMBL document CHEMBL3433997, “St. Jude Leishmania screening dataset” (2016).
